{"source": "PubChem BioAssay (EPA / NIEHS)", "note": "Values joined by “and” are separate entries in the source; they are usually repeats but may differ in a detail not shown here. Equal values may be shown once. Some compounds were tested as several samples or in several runs, with calls that do not always agree. Active and inactive are the calls of the source. Rule for the calls: active = hit-call score of the fitted dose curve at least 0.9, where 1 is the maximum; inconclusive = response in the unintended direction; inactive = score below 0.9.", "data": [{"biological_target": "Estrogen receptor beta (Homo sapiens) (UniProt Q92731)", "sequence (Q92731 whole entry, looked up)": "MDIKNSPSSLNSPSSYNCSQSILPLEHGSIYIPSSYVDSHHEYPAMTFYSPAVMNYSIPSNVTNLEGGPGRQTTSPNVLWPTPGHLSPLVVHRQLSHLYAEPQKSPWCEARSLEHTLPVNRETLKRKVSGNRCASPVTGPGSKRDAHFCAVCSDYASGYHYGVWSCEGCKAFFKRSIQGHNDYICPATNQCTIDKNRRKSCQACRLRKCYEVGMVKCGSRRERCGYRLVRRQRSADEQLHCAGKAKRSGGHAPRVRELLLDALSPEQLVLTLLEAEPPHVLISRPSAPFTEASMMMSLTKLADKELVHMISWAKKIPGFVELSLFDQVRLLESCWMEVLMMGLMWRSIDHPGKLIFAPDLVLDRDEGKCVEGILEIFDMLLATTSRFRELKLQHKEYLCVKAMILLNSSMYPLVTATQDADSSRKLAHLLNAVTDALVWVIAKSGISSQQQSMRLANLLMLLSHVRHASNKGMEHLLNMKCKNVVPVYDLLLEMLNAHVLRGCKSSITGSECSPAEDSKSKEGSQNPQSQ", "assay": "OT_ER_ERbERb_1440: Odyssey Thera (OT) 24-hour HEK293T Protein-Complementation Assay for Estrogen Receptor-beta/-beta Homodimer (AID 2283380);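 note: scored as signal increase over DMSO baseline for both agonists and antagonists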", "procedure": "OT_ER_ERbERb_1440 is a cell-based assay that uses HEK293T, a human kidney cell line, with measurements taken at 24 hours after chemical dosing in a 384-well plate.OT_ER_ERbERb_1440 is one of one assay component(s) measured or calculated from the OT_ER_ERbERb_1440 assay. It is designed to make measurements of protein fragment complementation, a form of binding reporter, as detected with fluorescence intensity signals by Protein-fragment Complementation technology.Data from the assay component OT_ER_ERbERb_1440 was analyzed into 1 assay endpoint. This assay endpoint, OT_ER_ERbERb_1440, was analyzed in the positive analysis fitting direction relative to DMSO as the negative control and baseline of activity. Using a type of binding reporter, measures of receptor for gain-of-signal activity can be used to understand the binding at the pathway-level as they relate to the gene ESR2. Furthermore, this assay endpoint can be referred to as a primary readout, because the performed assay has only produced 1 assay endpoint. To generalize the intended target to other relatable targets, this assay endpoint is annotated to the nuclear receptor intended target family, where the subfamily is steroidal.\nProtein-fragment complementation assay, or PCA, is a method for the identification and quantification of protein-protein interactions. In the PCA, the proteins of interest (\"bait\" and \"prey\") are each covalently linked to fragments of a third protein (e.g. DHFR, which acts as a \"reporter\"). Interaction between the bait and the prey proteins brings the fragments of the reporter protein in close proximity to allow them to form a functional reporter protein whose activity can be measured. The OT ER beta / ER beta assay is a homodimer PCA of the ligand binding domain (LBD; amino acids 310-547) of human ER beta stably expressed in HEK293T cells. […] Cells are fixed in 4 percent formaldehyde and stained with Draq5 (BioStatus) to identify cells prior to signal detection. Fluorescent signal in the basal state of the assay is very low and is primarily punctuate and cytoplasmic. Modulation of this assay is quantified as an increase in mean fluorescence intensity in the nucleus (for agonists) or in the nucleus and cytoplasm (antagonists) relative to vehicle controls, and can be quantified on a high content imaging device or a laser scanning cytometer. The latter instrument is favored for this assay because of the rapid mode of data acquisition, the ability to acquire data from the entire cell population in a well (as opposed to a fraction of the well on the high content devices) and the larger dynamic range typically achieved with this instrument. To assess sensitivity of the ER beta/ER beta LBD assay to ligand, cells were treated with the ER agonist 17- beta-estradiol (E2) in 10-point concentration- response format for 24 hours and monitored response on a laser scanning plate cytometer (Acumen eX3; TTP Lab Tech).", "values": [{"smiles": "C#C[C@]1(O)CC[C@H]2[C@@H]3CCC4=CC(=O)CC[C@@H]4[C@H]3CC[C@@]21C", "AC50": "29.3 µM (active) and 30.3 µM (active) and 22.2 µM (active)", "outcome": "inactive"}, {"smiles": "CCCCCCCCOC(=O)CCCCCCCCC(=O)OCCCCCCCC", "outcome": "inactive"}, {"smiles": "NC(=O)N1C(=O)C(C(=O)c2cc(Cl)cs2)c2cc(F)c(Cl)cc21", "note": "(stereo not given)", "outcome": "inactive"}, {"smiles": "CCc1ccc(CCOc2ccc(CC3SC(=O)NC3=O)cc2)nc1", "note": "(stereo not given)", "outcome": "inactive"}, {"smiles": "CCCCCCCCCCCCN1CCCC1=O", "outcome": "inactive"}, {"smiles": "CC(=O)CC(C)(C)O", "outcome": "inactive"}, {"smiles": "OC1CCC(C2CCCCC2)CC1", "note": "(stereo not given)", "AC50": "57.8 µM (active) and 49.5 µM (active) and 59.4 µM (active)", "outcome": "inactive"}, {"smiles": "CCCCCCCCCCCCCCCS(=O)(=O)Oc1ccccc1", "outcome": "inactive"}, {"smiles": "ClC1=C(Cl)C(Cl)(Cl)C(Cl)=C1Cl", "outcome": "inactive"}, {"smiles": "CCCCCCCCC(=O)O", "outcome": "inactive"}, {"smiles": "COCC(C)OCC(C)O", "note": "(stereo not given)", "outcome": "inactive"}, {"smiles": "CCCCCCCCCCCCc1ccccc1S(=O)(=O)O", "outcome": "inactive"}, {"smiles": "NC(=O)N(O)[C@@H]1C=C[C@H](Oc2cccc(Oc3ccc(F)cc3)c2)C1", "AC50": "66.9 µM (active)"}, {"smiles": "OCCC(F)(F)C(F)(F)C(F)(F)C(F)(F)C(F)(F)C(F)(F)C(F)(F)C(F)(F)F", "outcome": "inactive"}, {"smiles": "C=C(C)C(=O)OCCC(F)(F)C(F)(F)C(F)(F)C(F)(F)C(F)(F)C(F)(F)F", "outcome": "inactive"}, {"smiles": "Oc1cc2ccccc2c2ccccc12", "outcome": "inactive"}, {"smiles": "O=C1OC2(c3ccccc31)c1cc(Br)c(O)c(Br)c1Oc1c2cc(Br)c(O)c1Br", "outcome": "inactive"}, {"smiles": "O=C(O)c1ccccc1C(c1ccc(O)cc1)c1ccc(O)cc1", "outcome": "inactive"}, {"smiles": "CCCCC(CC)COC(=O)CCCCC(=O)OCC(CC)CCCC", "note": "(stereo not given)", "outcome": "inactive"}, {"smiles": "CCCCCCC(=O)O", "outcome": "inactive"}, {"smiles": "Oc1cccc(O)c1", "AC50": "18 µM (active)"}, {"smiles": "CN1CCN(c2ccccc2/C=C2\\SCCN(c3ccc(Cl)c(Cl)c3)C2=O)CC1", "outcome": "inactive"}, {"smiles": "COc1ccc([N+](=O)[O-])cc1N", "outcome": "inactive"}, {"smiles": "CN(C)C=O", "outcome": "inactive"}, {"smiles": "O=C(O)Cc1cc(I)c(Oc2cc(I)c(O)c(I)c2)c(I)c1", "outcome": "inactive"}, {"smiles": "CCCOC(=O)c1ccc(O)cc1", "AC50": "8.13 µM (active)"}, {"smiles": "OCCC(F)(F)C(F)(F)C(F)(F)C(F)(F)C(F)(F)C(F)(F)F", "outcome": "inactive"}, {"smiles": "Cc1oc(-c2ccccc2)nc1CCOc1ccc(C[C@H](Nc2ccccc2C(=O)c2ccccc2)C(=O)O)cc1", "outcome": "inactive"}, {"smiles": "Cc1cc(CCN2CCN(c3nsc4ccccc34)CC2)cc2c1NC(=O)CC2(C)C", "outcome": "inactive"}, {"smiles": "c1ccc2c(c1)Cc1ccccc1-2", "outcome": "inactive"}, {"smiles": "CN1CCC[C@H]1c1cccnc1", "outcome": "inactive"}, {"smiles": "CCCCCCCC(=O)O", "AC50": "21.3 µM (active)"}, {"smiles": "Nc1cccc2c(N)cccc12", "outcome": "inactive"}, {"smiles": "CC(C)(C)c1ccc(O)c(C(C)(C)C)c1", "outcome": "inactive"}, {"smiles": "C[C@@H]1C[C@H]2[C@@H]3CCC4=CC(=O)C=C[C@]4(C)[C@@]3(F)[C@@H](O)C[C@]2(C)[C@@]1(O)C(=O)COP(=O)(O)O", "outcome": "inactive"}, {"smiles": "CCc1nn(C2CCCCC2)c2cc(C3(C#N)CCC(C(=O)O)CC3)ccc12", "note": "(stereo not given)", "outcome": "inactive"}, {"smiles": "CCOC(=O)CC(O)(CC(=O)OCC)C(=O)OCC", "outcome": "inactive"}, {"smiles": "CC(C)(C)CC(C)(C)c1ccc(O)c(-n2nc3ccccc3n2)c1", "outcome": "inactive"}]}]}
